24 compounds from PubChem BioAssay (NCATS) can be followed below.

Assay [1] concerns the target Rap guanine nucleotide exchange factor 3 (Homo sapiens) (UniProt O95398). In words: Confirmatory qHTS for antagonist of cAMP-regulated guanine nucleotide exchange factor 3 (EPAC1) (AID 1645880). Further: nearly all actives have a fitted effect of over 55% in size. Further: potency means the concentration at half of the fitted maximal effect.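 On activity, negative = inhibition: plate controls were DMSO only for no effect and full effect of the ATA control for full effect.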 The conditions noted are these: EPAC1 Rap1B-BODIPY-GDP exchange, fluorescence; activity, negative = inhibition: at 115 µM (top of the series). An outline of the steps:
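Released BODIPY-GDP fluoresces less than Rap1-bound BODIPY-GDP; the signal is followed at 480/540 nm at 5-min intervals over 30 min, after 5 min at room temperature. Reactions contain 100 nM EPAC1, 250 nM RAP1B-BODIPY-GDP and 50 uM GDP; results are normalized to ATA and DMSO.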
(qHTS replaces the single test concentration by a dilution series.)

Assay [2] shares this target. In words: Confirmatory qHTS for agonist of cAMP-regulated guanine nucleotide exchange factor 3 (EPAC1) (AID 1645881). Further: nearly all actives have a fitted effect of over 75% in size. Further: potency means the concentration at half of the fitted maximal effect.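 On activation: EPAC1 catalysed release of BODIPY-GDP from Rap1B seen as fluorescence loss; 100% = effect of cAMP agonist control.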
Assay [3] addresses Rap guanine nucleotide exchange factor 4 (Homo sapiens) (UniProt Q8WZA2). In words: Confirmatory qHTS for agonist of cAMP-regulated guanine nucleotide exchange factor 4 (EPAC2) (AID 1645884).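 Further: nucleotide exchange releases bodipy-GDP from Rap1 and this lowers its fluorescence; on the % scale 0 is the no-effect control and ±100 the full control effect; nearly all actives have a fitted effect of over 65% in size.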
Assay [4] has the same target. The assay is described as follows: Confirmatory qHTS for antagonist of cAMP-regulated guanine nucleotide exchange factor 4 (EPAC2) (AID 1645885). Further: nearly all actives have a fitted effect of over 25% in size. Further: potency means the concentration at half of the fitted maximal effect. On activity change, negative = inhibition: on the % scale 0 is the no-effect control and ±100 the full control effect.
In assay [5] the target is Rap guanine nucleotide exchange factor 3 (Homo sapiens) (UniProt O95398). The assay is described as follows: Counterscreen qHTS for agonist of cAMP-regulated guanine nucleotide exchange factor 3 (EPAC1) (AID 1645889). Further: % of control where 0% means no effect; nearly all actives have a fitted effect of over 40% in size. Summed up: (§1)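 Measured: fluorescence of BODIPY-GDP bound to Rap1B, which falls as exchange proceeds. Conditions include 50 uM competing GDP, 5 and 30 min reads, and a later cAMP challenge for antagonist detection.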
Rap guanine nucleotide exchange factor 3 (Homo sapiens), sequence (O95398 whole entry, looked up): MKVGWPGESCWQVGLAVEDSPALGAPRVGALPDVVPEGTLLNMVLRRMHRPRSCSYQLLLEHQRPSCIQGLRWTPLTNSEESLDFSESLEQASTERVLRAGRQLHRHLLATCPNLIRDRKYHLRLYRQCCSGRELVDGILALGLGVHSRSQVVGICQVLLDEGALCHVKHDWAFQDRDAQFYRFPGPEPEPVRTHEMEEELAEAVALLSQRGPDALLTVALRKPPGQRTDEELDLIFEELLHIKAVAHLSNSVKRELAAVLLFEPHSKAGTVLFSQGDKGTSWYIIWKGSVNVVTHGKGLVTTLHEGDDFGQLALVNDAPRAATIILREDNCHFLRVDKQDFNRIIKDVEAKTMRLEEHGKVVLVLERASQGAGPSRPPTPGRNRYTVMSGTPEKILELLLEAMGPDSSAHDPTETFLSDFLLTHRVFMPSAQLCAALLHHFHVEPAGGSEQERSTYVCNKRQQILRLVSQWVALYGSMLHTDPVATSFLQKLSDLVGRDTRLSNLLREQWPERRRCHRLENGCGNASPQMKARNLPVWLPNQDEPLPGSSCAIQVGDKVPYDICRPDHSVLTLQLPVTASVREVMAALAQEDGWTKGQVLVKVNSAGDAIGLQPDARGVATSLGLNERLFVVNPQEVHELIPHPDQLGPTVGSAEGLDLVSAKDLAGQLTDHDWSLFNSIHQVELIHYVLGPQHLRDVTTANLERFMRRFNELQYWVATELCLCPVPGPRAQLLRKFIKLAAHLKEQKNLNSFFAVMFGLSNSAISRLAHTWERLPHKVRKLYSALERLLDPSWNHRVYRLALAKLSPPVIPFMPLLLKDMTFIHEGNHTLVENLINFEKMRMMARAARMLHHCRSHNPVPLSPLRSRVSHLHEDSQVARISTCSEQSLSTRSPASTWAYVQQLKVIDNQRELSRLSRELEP

In assay [6] the target is Tumor susceptibility gene 101 protein (Homo sapiens) (UniProt Q99816). The assay is described as follows: qHTS Assay for Iinhibitors of HIV-1 Budding by Blocking the Interaction of PTAP/TSG101: Hit Validation (AID 651600). Further: nearly all actives have a fitted effect of over 70% in size. Further: potency means the concentration at half of the fitted maximal effect. On activity change, negative = inhibition: on the % scale 0 is the no-effect control and ±100 the full control effect. An outline of the steps:
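Measuring PTAP–Tsg101 interaction by FP: protein at 10 uM and fluorescent peptide at 50 nM (final), buffer 10 mM HEPES pH 7.5 with 0.15 M NaCl, 3 mM EDTA, 0.1 mM TCEP, 0.01% Tween 20; 20 min incubation, r.t.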

The target of assay [7] is Rap guanine nucleotide exchange factor 3 (Homo sapiens) (UniProt O95398). In words: Counterscreen qHTS for antagonist of cAMP-regulated guanine nucleotide exchange factor 3 (EPAC1) (AID 1645888). Further: % of control where 0% means no effect. An outline of the steps: as §1

Inconclusive results are not listed. Values without a mark were called inactive. Activity calls are given as the source filed them. The call rests on the fitted dose curve; in most records, active means well fitted curve in the direction sought with a large enough effect; inconclusive means small, poorly fitted or top-dose-only effect, or another doubt; inactive means no such curve, though single readings can be large; an effect the other way counts as inactive or inconclusive.

Tumor susceptibility gene 101 protein (Homo sapiens), sequence (Q99816 whole entry, looked up): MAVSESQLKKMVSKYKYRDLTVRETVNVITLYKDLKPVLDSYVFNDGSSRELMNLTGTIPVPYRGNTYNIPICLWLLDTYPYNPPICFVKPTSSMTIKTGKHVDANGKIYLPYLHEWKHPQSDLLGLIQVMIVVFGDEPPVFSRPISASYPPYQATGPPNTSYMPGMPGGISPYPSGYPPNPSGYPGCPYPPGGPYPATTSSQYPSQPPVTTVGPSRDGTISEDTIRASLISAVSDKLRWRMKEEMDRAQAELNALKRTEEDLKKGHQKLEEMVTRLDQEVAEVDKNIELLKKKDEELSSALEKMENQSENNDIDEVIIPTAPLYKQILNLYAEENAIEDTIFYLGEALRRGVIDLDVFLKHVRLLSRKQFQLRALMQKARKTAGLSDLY
Rap guanine nucleotide exchange factor 4 (Homo sapiens), sequence (Q8WZA2 whole entry, looked up): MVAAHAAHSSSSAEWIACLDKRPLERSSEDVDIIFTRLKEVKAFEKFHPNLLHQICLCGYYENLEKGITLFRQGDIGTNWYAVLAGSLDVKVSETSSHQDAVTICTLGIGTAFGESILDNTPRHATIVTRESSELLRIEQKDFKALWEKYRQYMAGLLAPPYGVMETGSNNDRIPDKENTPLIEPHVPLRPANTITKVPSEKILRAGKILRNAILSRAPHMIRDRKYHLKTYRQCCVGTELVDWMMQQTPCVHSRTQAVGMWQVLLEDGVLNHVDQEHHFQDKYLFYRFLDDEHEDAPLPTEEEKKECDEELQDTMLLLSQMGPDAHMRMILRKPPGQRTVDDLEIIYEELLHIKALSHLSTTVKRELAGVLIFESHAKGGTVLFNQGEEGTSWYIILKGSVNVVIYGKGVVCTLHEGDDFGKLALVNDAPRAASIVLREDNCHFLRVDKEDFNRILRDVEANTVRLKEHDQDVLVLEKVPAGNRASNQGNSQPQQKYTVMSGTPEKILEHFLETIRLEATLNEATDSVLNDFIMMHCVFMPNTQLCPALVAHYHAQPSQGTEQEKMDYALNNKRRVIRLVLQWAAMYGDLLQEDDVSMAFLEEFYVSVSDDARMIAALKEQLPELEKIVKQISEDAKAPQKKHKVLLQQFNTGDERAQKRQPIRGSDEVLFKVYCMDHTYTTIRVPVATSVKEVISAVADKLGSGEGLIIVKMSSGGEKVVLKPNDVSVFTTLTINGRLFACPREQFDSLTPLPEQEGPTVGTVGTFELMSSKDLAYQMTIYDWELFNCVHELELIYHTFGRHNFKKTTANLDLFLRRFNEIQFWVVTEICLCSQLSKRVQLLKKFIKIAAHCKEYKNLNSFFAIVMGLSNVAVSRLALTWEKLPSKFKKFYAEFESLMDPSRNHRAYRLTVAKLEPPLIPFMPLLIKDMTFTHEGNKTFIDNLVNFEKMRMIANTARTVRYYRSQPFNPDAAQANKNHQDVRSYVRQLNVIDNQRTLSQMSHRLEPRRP

Regarding `Cc1ccc2oc(=O)n(CCCOc3ccccc3Cl)c2c1`, the Potency entry in assay [1], in assay [2], in assay [3], in assay [4] and in assay [5] was “inactive” throughout.

In the case of `C/C(=N\NC(=O)CC#N)c1cc2ccc(O)cc2oc1=O`, the Potency entry in assay [1], in assay [2] and in assay [4] was “inactive” each time. The activation in assay [3] was 2.05% [at 17.1 µM, percent relative to cAMP agonist control]; in assay [5], -21% [at 30.8 µM].

Consider `CC(=O)Nc1ccc(N=Cc2c(O)c(C(=O)Nc3ccccc3)cc3ccccc23)cc1`, for which the Potency in assay [6] is 16.3 µM (active). For the same compound, the Potency entry in assay [1], in assay [2] and in assay [4] was “inactive” throughout. In addition, in assay [3], the activation was -21% [at 17.1 µM, percent relative to cAMP agonist control]. In assay [7], the activity change, negative = inhibition is -16.4% [at 30.8 µM].

As to `CCC(Oc1ccccc1)C(=O)Nc1ccccc1N1CCCCC1` (stereo not given), the Potency result in assay [1], in assay [2], in assay [3], in assay [4] and in assay [5] was “inactive” in each case.

For `O=C1N/C(=N/NC(=O)c2cccc3ccccc23)S/C1=C\c1ccccc1OCc1ccccc1`, the Potency in assay [1] was 3.55 µM (active). Further, the Potency result in assay [2] and in assay [4] was “inactive” throughout. Besides, the activation in assay [3] was 0.729% [at 17.1 µM, percent relative to cAMP agonist control]; in assay [5] it was 8.81% [at 30.8 µM].

Regarding `O=S(=O)(O)c1cc(O)c(N=Nc2ccc(O)cc2O)c2ccccc12`, the Potency in assay [1] was 37.9 µM (active); in assay [4], 21.3 µM (active). The Potency result in assay [2], in assay [3] and in assay [5] was “inactive” throughout.

As to `COc1ccc(S(=O)(=O)Nc2c(C)nn(C)c2C)cc1Br`, the Potency result in assay [1], in assay [2], in assay [3], in assay [4] and in assay [5] was “inactive” in each case.

As to `COc1cc(NC(=O)c2cnc(N)s2)cc(C(=O)Nc2cccc(C(F)(F)F)c2)c1`, the Potency in assay [1] was 12.6 µM (active). The Potency entry in assay [2] and in assay [4] was “inactive” each time. The activation is 5.57% [at 17.1 µM, percent relative to cAMP agonist control] in assay [3] and 16.6% [at 30.8 µM] in assay [5].

On to `Cn1/c(=N\NC(=O)C2CCCCC2)sc2ccccc21`, for which the Potency result in assay [1], in assay [2], in assay [3], in assay [4] and in assay [5] was “inactive” throughout.

For the compound `COc1cc(C(=O)NCC(=O)N/N=C(\C)Cc2ccccc2)cc(OC)c1OC`, the Potency entry in assay [1], in assay [2], in assay [3], in assay [4] and in assay [5] was “inactive” in each case.

Take `CCCCCn1c(CCNC(=O)c2cccc(C)c2)nc2ccccc21`: the Potency entry in assay [1], in assay [2], in assay [3], in assay [4] and in assay [5] was “inactive” each time.

Consider `CN1/C(=C/C=C/c2n(C)c3cc([N+](=O)[O-])c([N+](=O)[O-])cc3[n+]2C)C(C)(C)c2ccccc21`, for which the Potency in assay [1] is 30.1 µM (active); in assay [4], 42.6 µM (active). Also, the Potency result in assay [2], in assay [3] and in assay [5] was “inactive” in each case.

For the compound `Cc1ccc(C)c2nc3sc(C(=O)N4CCCc5ccccc54)c(N)c3cc12`, the Potency in assay [6] was 20.6 µM (active). For the same compound, the Potency entry in assay [1], in assay [2], in assay [3], in assay [4] and in assay [7] was “inactive” in each case.

On to `CCC(Sc1nncn1C)C(=O)Nc1nnc(-c2ccc(Cl)cc2)s1` (stereo not given), for which the Potency entry in assay [1], in assay [2] and in assay [4] was “inactive” in each case. The activation in assay [3] is 5.37% [at 17.1 µM, percent relative to cAMP agonist control]; in assay [5] it was -0.401% [at 30.8 µM].

For `COC(=O)CSc1ncnc2scc(-c3ccccc3)c12`, the Potency entry in assay [1], in assay [2] and in assay [4] was “inactive” each time. The activation in assay [3] was -0.952% [at 17.1 µM, percent relative to cAMP agonist control]; in assay [5], 5.38% [at 30.8 µM].

Regarding `O=C(COC(=O)COc1ccc(Cl)cc1Cl)NC1CCCC1`, the Potency entry in assay [1], in assay [2] and in assay [4] was “inactive” throughout. Moreover, the activation is 9.18% [at 17.1 µM, percent relative to cAMP agonist control] in assay [3] and -1.05% [at 30.8 µM] in assay [5].

As for `COc1ccc2nc3ccccc3[n+]([O-])c2c1`, the Potency was 18.3 µM (active) in assay [6] and 79.4 µM (active) in assay [2]. The Potency entry in assay [1] and in assay [4] was “inactive” each time. Moreover, the activation in assay [3] is 14% [at 17.1 µM, percent relative to cAMP agonist control]. For the same compound, the activity change, negative = inhibition in assay [7] is 32.7% [at 30.8 µM].

In the case of `CC1CN(c2nc3ccccc3nc2C(C#N)C(=O)NCc2ccc3c(c2)OCO3)CC(C)O1` (stereo not given), the Potency entry in assay [6], in assay [1], in assay [2], in assay [3], in assay [4] and in assay [7] was “inactive” each time.

Regarding `Cn1cc([C@]2(O)C(=O)Nc3ccc(OC(F)(F)F)cc32)c2ccccc21`, the Potency entry in assay [1], in assay [2] and in assay [4] was “inactive” each time. The activation in assay [3] was 14.8% [at 17.1 µM, percent relative to cAMP agonist control]; in assay [5], 32.2% [at 30.8 µM].

In the case of `CCOC(=O)N1c2ccccc2Sc2ccccc21`, the Potency result in assay [1], in assay [2] and in assay [4] was “inactive” throughout. The activation in assay [3] is 4.1% [at 17.1 µM, percent relative to cAMP agonist control]; in assay [5], 15.6% [at 30.8 µM].

As to `Cc1ccc(-c2nnc(Nc3ccc4c(c3)nc(C)n4C)c3ccccc23)cc1`, the Potency entry in assay [1], in assay [2] and in assay [4] was “inactive” throughout. The activation in assay [3] was 2.89% [at 17.1 µM, percent relative to cAMP agonist control]; in assay [5], 12% [at 30.8 µM].

Consider `CCCN(CCC)c1nc(-c2ccccn2)nc2ccccc12`, for which the Potency result in assay [1], in assay [2] and in assay [4] was “inactive” each time. Further, the activation in assay [3] was -0.687% [at 17.1 µM, percent relative to cAMP agonist control]; in assay [5], 0.395% [at 30.8 µM].

Turning to `Cc1csc(N=Nc2ccc(N(C)C)cc2)[n+]1[O-]`, the Potency in assay [1] is 67.5 µM (active); in assay [4] it was 37.9 µM (active). Further, the Potency entry in assay [2], in assay [3] and in assay [5] was “inactive” throughout.

On to `COc1cccc(NC(=O)/C(C#N)=C/c2ccc(-c3ccc(C)cc3)o2)c1`, for which the Potency entry in assay [6], in assay [1], in assay [2], in assay [3], in assay [4] and in assay [7] was “inactive” throughout.
